The source of these data is PubChem BioAssay (NCI).

Molecules are shown by their SMILES. This is part of a sample that, as a whole, favours compounds with a hit. Of some 83,000 tested, about 20% had one in any assay.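 Treatment: one concentration, 48 hours, 96-well format. Scoring: percent growth, with anything below 10 considered active.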 A number with no mark means an inactive call. Activity calls are given as the source filed them.

For this assay, the system named is NCI-H322M lung. Briefly: NCI-60 one-dose screen, 48 h (100 = growth as untreated, 0 = no growth, -100 = all killed). Particulars: 10 µM. The protocol: Growth inhibition of the NCI-H322M human Non-Small Cell Lung tumor cell line is measured as a screen for anti-cancer activity. Cells are grown in 96 well plates and exposed to the test compound for 48 hours. Compounds are tested at a single concentration, which is 10^-5 M for most compounds. The reported endpoint is percent growth (GI% or GIPRCNT), where numbers from 0 - 100% represent growth inhibition, and numbers from -100% - 0 represent cell death. For example, a value of 40 represents 60% growth inhibition. A value of 0 means no net growth occurred over the course of the experiment. A value of -40 indicates 40% of cells at the beginning of the experiment died by the end of the experiment. A value of -100 means all cells are dead at the end of the experiment.
NCI-60 Human Tumor Cell Lines Screen was performed using the standard one-dose NCI protocol, which is described in more detail at https://dtp.cancer.gov/discovery_development/nci-60/default.htm.
Compounds with GIPRCNT values below 10 were considered active. Activity score was based on GIPRCNT using the following formula: […]
Score is 0 for GIPRCNT values of 100 or above, 50 for GIPRCNT values of 0, and 100 for GIPRCNT values of -100.
Take `COc1ccc(C2c3sc4ccc(C)cc4c3Oc3nc[nH]c(=O)c32)cc1` (stereo not given): the growth was 105%.
Next, `COc1ccc(Cn2cc(C#N)c(N)c2C(C)=O)c(OC)c1`: 103%; `COc1cccc(O)c1/C=C1\SCc2cc3c(OC)cccc3[o+]c21`: 103%.
Next, `Nc1nnc(-c2c[nH]c3ncc(Br)cc23)c(-c2c[nH]c3ccc(Br)cc23)n1`: 63%; `COc1cc2oc(-c3cccc(C(=O)Nc4ccc(Cl)cc4)c3)cc(=O)c2c(OCCNC(=O)[C@@H](N)CO)c1OC`: 55.3%.
The value for `COC(=O)CNC(=O)COc1c(OC)c(OC)cc2oc(-c3cccc(C(=O)Nc4ccc(Cl)cc4)c3)cc(=O)c12` was 76.6%.
For `Cn1cc(-c2nnc(N)nc2-c2c[nH]c3ccccc23)c2cc(Br)cnc21`, the growth is 65.2%.
The value for `COc1cccc(C(=O)CSc2nc(-c3ccc(OCc4ccccc4)c(OC)c3)c(C#N)c(=O)[nH]2)c1` was 88.3%; that for `COc1ccc2[nH]cc(-c3nc(N)nnc3-c3cn(C)c4ncc(Br)cc34)c2c1` was 35%.
The value for `COc1ccc(NCc2cn(-c3ccc(C(=O)O)cc3)nc2-c2ccc(F)cc2)cc1C(F)(F)F` was 62%; that for `Fc1ccc(/C=C/c2nc3ccccc3n3c(-c4ccc(Cl)cc4)nnc23)cc1` was 89.6%.
The value for `O=C(CN1CCN(c2ncnc3c2cnn3-c2ccccc2)CC1)Nc1ccc(Br)cc1` was 77.2%.
In the case of `COc1ccc(C(=O)COc2ccc(NC(=O)Nc3ccccc3)cc2)cc1`, the growth is 88.5%.
With `O=C(Nc1ccc(OCc2ccc(Cl)cc2)cc1)Nc1ccc(Cl)c(C(F)(F)F)c1`, the growth was 25.9%.
The value for `CC(C)(C)c1cc(/C=C2\S/C(=N/c3ncn[nH]3)NC2=O)cc(C(C)(C)C)c1O` was 17%.
Next, `O=C(c1ccc(Cl)cc1)C(c1c[nH]c2ccccc12)c1c[nH]c2ccccc12`: 38.1%; `Cn1cc(-c2nc(N)nnc2-c2c[nH]c3ccccc23)c2cc(Br)cnc21`: 37.2%; `Cn1cc(-c2cc(N)n3nc(-c4cn(C)c5ccccc45)cc3n2)c2cc(F)ccc21`: -19.1% (active).
The value for `CCOc1ccc(/C=N/NC(=O)Cn2nc(Cc3ccc(OC)cc3)c3onc(C)c3c2=O)cc1` was 62.1%.
Consider `Cc1ccc2c(c1)C(=O)/C(=C/c1c[nH]c3ccccc13)S2`, for which the growth was 72.2%.
The value for `CCOC(=O)C1=C(N)N(c2ccc(C)cc2)C2=C(C(=O)CC(C)(C)C2)C1c1ccccc1Br` (stereo not given) was 99%; that for `Cc1ccc(-c2nc(C#N)c(S(=O)(=O)N3CCN(S(C)(=O)=O)CC3)o2)cc1` was 98.8%.
As to `COc1cc2oc(-c3cccc(C(=O)Nc4ccc(Cl)cc4)c3)cc(=O)c2c(OCCN)c1OC`, the growth is -93.7% (active).
As to `CC1(C)CC[C@]2(C(=O)O)CC[C@]3(C)C(=CCC4[C@@]5(C)C[C@@H](O)[C@@H]6OC(c7cccc(F)c7)OC[C@@]6(C)C5CC[C@]43C)C2C1` (stereo not given in full), the growth was 34.2%.
The value for `CCn1c(SCC(=O)Nc2ccc(-c3nc4ccccc4[nH]3)cc2)nc2ccccc2c1=O` was -68.3% (active); that for `Cc1ccc2sc3c(c2c1)Oc1nc[nH]c(=O)c1C3c1cccc(F)c1` (stereo not given) was 96.7%; that for `O=C(CN1CCN(c2ncnc3c2cnn3-c2ccccc2)CC1)Nc1ccc(Cl)cc1` was 78.9%.
The value for `C#CCOc1cc(N(CC)CC)ccc1C(C(=O)NC(C)(C)C)N(C(=O)C1CCc2cc(F)ccc2O1)c1ccc(F)cc1F` (stereo not given) was 81.6%; that for `O=C1S/C(=C\c2ccc([N+](=O)[O-])cc2)C(=O)N1CCN1CCCCC1` was 107%.
Next, `Cc1ccc(S(=O)(=O)N2CCN(S(=O)(=O)c3oc(-c4ccccc4)nc3C#N)CC2)cc1`: 84.8%; `COc1cc(C2CC(c3ccc(Oc4ccc(Cl)cc4)cc3)=NN2c2nc(-c3ccc(Cl)cc3)c(C#N)c(N3CCOCC3)n2)cc(OC)c1OC` (stereo not given): 98%.
In the case of `Cn1cc(/C=C(/SS/C(=C/c2cn(C)c3cccc(C(=O)O)c23)C(=O)O)C(=O)O)c2c(C(=O)O)cccc21`, the growth was 102%.
Next, `O=C(c1ccccc1)c1ccc2nc(-c3ccccc3Br)[nH]c2c1`: -96.2% (active); `O=C(Nc1ccc(OCC(=O)c2ccc(Cl)cc2)cc1)Nc1ccc(Cl)c(C(F)(F)F)c1`: 49.1%.
Next, `O=C(CC(=O)Nc1ccc(Oc2ncnc3scc(Nc4n[nH]c(=S)s4)c23)cc1)Nc1ccc(Br)cc1`: 106%.
Next, `Cc1ccc(COc2ccc(NC(=O)Nc3ccc(Cl)c(C(F)(F)F)c3)cc2)cc1`: 77.4%.
`Cc1ccc2c(c1)C(=O)/C(=C/c1ccc([N+](=O)[O-])cc1)S2`: the growth was 105%.
Next, `CCOC(=O)c1ccc(NC(=O)CSC(CC(=O)c2sc(Nc3ccccn3)nc2C)c2ccccc2F)cc1` (stereo not given): 17.5%; `COc1cc(-c2nc3ccc(C)cc3[nH]2)ccc1OCc1nnc(-c2ccccc2Br)o1`: 87.3%; `CC1(C)CC(=O)C2=C(C1)N(Cc1ccc(C(=O)O)cc1)C1=C(C(=O)CC(C)(C)C1)C2c1ccc(Cl)cc1`: 93.7%.
